# Data: ChEMBL document CHEMBL3433997, “St. Jude Leishmania screening dataset” (2016)
# Tests used:
# Assay type in all cases: functional
# [1] = molecular target: Solute carrier family 2, facilitated glucose transporter member 1 (Homo sapiens) (UniProt P11166); experiment: ST_JUDE_LEISH: Cytotoxicity at 2uM final concentration against transgenic Leishmania Mexicana promastigotes LmGLUT1 that are glucose transport deficient and complemented with the human glucose transporter GLUT1. Activity is measured by DNA content using SYBR green in vitro
# Solute carrier family 2, facilitated glucose transporter member 1 (Homo sapiens), sequence (P11166 whole entry): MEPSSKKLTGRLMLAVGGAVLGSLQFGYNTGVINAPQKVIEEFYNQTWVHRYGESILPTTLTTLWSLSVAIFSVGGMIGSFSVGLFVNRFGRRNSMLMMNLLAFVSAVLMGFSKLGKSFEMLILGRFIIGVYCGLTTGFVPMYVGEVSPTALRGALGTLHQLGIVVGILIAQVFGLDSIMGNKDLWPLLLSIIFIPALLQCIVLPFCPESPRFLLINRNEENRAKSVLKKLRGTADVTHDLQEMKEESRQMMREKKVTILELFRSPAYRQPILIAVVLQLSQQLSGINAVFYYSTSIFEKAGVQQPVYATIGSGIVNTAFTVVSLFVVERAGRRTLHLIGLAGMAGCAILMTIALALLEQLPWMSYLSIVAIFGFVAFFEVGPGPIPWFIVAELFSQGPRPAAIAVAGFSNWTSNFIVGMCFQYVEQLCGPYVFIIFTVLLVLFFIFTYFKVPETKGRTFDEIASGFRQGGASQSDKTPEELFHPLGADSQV
# [2] = molecular target: Hexose transporter 1 (Plasmodium falciparum) (UniProt O97467); experiment: ST_JUDE_LEISH: Cytotoxicity at 2uM final concentration against transgenic Leishmania Mexicana promastigotes LmPfHT that are glucose transport deficient and complemented with the Plasmodium falciparum hexose transporter. Activity is measured by DNA content using SYBR green in vitro
# [3] = molecular target: Glucose transporter (Leishmania mexicana) (UniProt O61059); experiment: ST_JUDE_LEISH: Cytotoxicity at 2uM final concentration against transgenic Leishmania Mexicana promastigotes LmGT2 that are glucose transport deficient and complemented with the L. Mexicana glucose transporter 2. Activity is measured by DNA content using SYBR green in vitro
SMILES,inhibition [1] [%],inhibition [2] [%],inhibition [3] [%]
N=C(N)NC(=O)Nc1cc(Br)c(Cl)c(C(F)(F)F)c1,4.79,3.32,0.66
O=C(Nc1cc(F)cc(F)c1)NC1CCN(CCCCCNC(=O)C2CC2c2ccc(Cl)c(Cl)c2)CC1 (stereo unspecified),0.3,-0.08,-2.77
O=C(NCc1cccc(F)c1)Nc1cccc(-c2ccc(-c3nc4cc(C(F)(F)F)ccc4[nH]3)cc2)c1,0.26,1.57,0.07
O=C(Nc1ccc(C(F)(F)F)cc1)c1cc(Br)cnc1NCCCn1ccnc1,-0.53,-4.7,-3.55
O=[N+]([O-])c1ccc(N2CCCN(C(=S)Nc3ccc(F)cc3Br)CC2)nc1,1.6,-0.77,1.29
COC(=O)c1ccc(N2CCN(CCCCNC(=O)c3ccc(NC(=O)c4ccc(Cl)cc4)cc3)CC2)c(OC)c1,0.45,1.46,1.51
CC(=O)N1CCC(C(=O)Nc2ccc(-c3cccc(-c4nc5cc(C(F)(F)F)ccc5[nH]4)c3)cc2)CC1,0.57,3.33,1.24
CCCCCOc1ccc(/N=C2\C=C(O)C(=O)c3ccccc32)cc1,1.82,2.9,2.17
OC(CNCc1ccccc1OCc1ccccc1)c1cccc(Cl)c1 (stereo unspecified),5.6,4.24,5.2
COc1cc(Cc2cnc(N)nc2N)cc(OCCCCc2nnn[nH]2)c1OC,-0.47,1.16,-0.95
FC(F)(F)c1ccc(CNCC2CCN(Cc3ccc4c(c3)OCO4)CC2)cc1,1.98,2.65,5.32
CCC(CC)NCc1c(O)ccc2c(CNC(CC)CC)c(O)ccc12,-1.88,-0.71,-1.57
O=C(/C=C/c1ccc(Cl)c(Cl)c1)N1CCC(CN2CCC(Cc3c[nH]c4ccccc34)CC2)CC1,4.43,4.8,3.96
COc1ccc(-c2ccc(NC(=O)c3ccc(Cl)cc3)cc2)cc1CN1CCNCC1,1.97,2.41,2
CC(C)c1ccc(CN2CCCCC(NC(=O)c3cc(-c4ccccc4F)cs3)C2)cc1 (stereo unspecified),8.71,8.1,11.2
Cc1cccc2nc(-c3cccc(-c4ccc(NC(=O)Nc5ccsc5)cc4)c3)[nH]c12,5,4.66,2.53
O=C(CCc1c[nH]cn1)Nc1cccc(-c2cccc(-c3nc4ccccc4[nH]3)c2)c1,14.3,13.2,11.3
Cn1c(=N)n(CC(=O)OCc2ccc(OCc3ccccc3)cc2)c2ccccc21,2.99,2.29,1.49
CC(C)(C)c1ccc(-c2cc(C(=O)N[C@@H](CO)C(=O)O)on2)cc1.CC(C)(C)c1ccc(-c2nocc2C(=O)N[C@@H](CO)C(=O)O)cc1,4.07,3.4,6.48
CC(C)(C)c1ccc(N2C(N)=NC(N)=NC2(C)C)cc1,-0.57,0.01,1.34
FC(F)(F)c1ccc2[nH]c(-c3ccc(-c4ccc(CNCCN5CCNCC5)cc4)cc3)nc2c1,-1.44,0.13,-1.25
CC(CCc1ccccc1)NCC(O)c1cccc(C(F)(F)F)c1 (stereo unspecified),5.1,5.17,3.76
Cc1c(C)n(C2CCCC2)c2ncnc(OC3CCN(CC(=O)NCC4CC4)CC3)c12,7.05,5.47,2.01
NC1=NC(c2ccccc2)(c2ccccc2)C(=O)N1CC1CCC1,0.06,2.21,0.31

SMILES,inhibition [1] [%],inhibition [2] [%],inhibition [3] [%]
O=C(/C=C/c1ccc(C(F)(F)F)cc1)NCCCCCN1CCC(c2c[nH]c3ccccc23)CC1,-1.24,-1.37,0
Nc1ccnc2ccc(OCCCCCCc3ccccc3)cc12,-1.77,-1.93,-1.14
COc1nc2c(CCN3CC[C@@H](NCc4cc(C#N)c5c(c4)CCO5)[C@@H](O)C3)ccnc2cc1F,7.43,4.07,0.66
Cc1cc(C2CCN(CCCCNC(=O)c3ccc(-c4ccc(C(F)(F)F)cc4)cc3)CC2)c(C)cc1OCC#N,-0.43,1.3,-0.09
CC(C)n1ncc2c3c(N)nc(N)nc3ccc21,1.85,1.69,2.51
COc1ccc2nc(-c3ccccc3)cc(NCCN(C)C)c2c1,8.41,9.21,4.86
CCCCOC(=O)C1=C(C)NC2=C(C(=O)CC(c3ccc(OC)c(OC)c3)C2)C1c1ccc(O)cc1 (stereo unspecified),10.4,1.48,3.3
CC(C)C[C@H](NC(=O)c1cc2ccccc2s1)C(=O)N[C@H]1CCN(Cc2ccc(I)c(OC3CCN(C)C3)c2)C1 (stereo partly specified),-1.02,1.35,-2.35
CCn1c2c(c(=N)c3ccccc31)CCC2,-0.78,-2.72,-1.61
COc1cccc(C(=O)OC2=C3CCC(=O)C3(C)CCC2=O)c1 (stereo unspecified),5.35,4.65,6.31
Cc1cccc2nc(-c3ccc(-c4ccc(CN5CCN(CCC#N)CC5)cc4)cc3)[nH]c12,15.7,14.1,11.8
CN(C)CCc1coc2ccc(C(=O)Nc3ccc(-c4ccc(O)cc4)cc3)cc12,4.69,4.41,2.77
COc1cc(Nc2nccc(NCC(O)c3ccc(C(F)(F)F)cc3)n2)cc(OC)c1OC (stereo unspecified),1.6,2.84,2.81
O=C(c1ccc([N+](=O)[O-])o1)N1CCN(c2ccccc2)CC1,3.6,1.95,1.09
COc1ccccc1NC(=O)Nc1ccc(-c2cccc(-c3nc4ccccc4[nH]3)c2)cc1,3,2,3.27
O=C(NC1CCN(CC2(c3ccccc3F)CCCC2)CC1)c1cc[nH]n1,4.33,1.54,1.89
Cc1ccc(-c2nnc(-c3ccc(C(=O)NC4CCN(Cc5ccc(C#N)cc5)CC4)cc3)o2)cc1Br,8.8,5.73,4.37
CC1CCc2sc(-c3nnc(SC(C)C(=O)NC4CC4)o3)cc2C1 (stereo unspecified),-0.92,1.65,1.25
COc1ccc(C(=O)CCC(=O)N(Cc2ccc(-c3ccc(CNCCc4ccc(S(C)(=O)=O)cc4)cn3)cc2)C2CC3CCC2C3)cc1F (stereo unspecified),12.7,9.69,8.16
O=C(NC1CCCCC1)c1ccc(O)c(-c2cccc(C(F)(F)F)c2)c1,2.06,2,1.27
O=C(Nc1ccc2c(c1)CCC2)c1nc(N2CCN(c3ccncc3)CC2)ccc1Cl,1.84,1.86,1.75
Cc1[nH]c2ccccc2c1C(=O)C(C)Sc1nnc(-c2ccccc2F)o1 (stereo unspecified),2.5,1.95,3.81
CC(C)CNCc1cccc(-c2cccc(CN(CCCN3CCN(C)CC3)C(=O)CCC3CCCC3)c2)c1,4.42,3.07,4.38
CCOC(=O)c1c(CN2CCCC2)n(-c2ccccc2)c2cc(Br)c(O)cc12,17,14,16.7

SMILES,inhibition [1] [%],inhibition [2] [%],inhibition [3] [%]
Oc1ccc2ccccc2c1CNCC1CCCCC1,0.28,3.31,2.73
CC(=O)c1c[nH]c2ccc(/C=C/C(=O)NC3CCC(CCN4CCc5ccc(C#N)cc5CC4)CC3)cc12 (stereo unspecified),19.5,14.9,18.9
O=C(COc1ccccc1)N(Cc1ccc(-c2ccc(CNC3Cc4ccccc4C3)cc2)cc1)C1CCNCC1,2.8,2.48,2.61
Cc1cccc(CNc2nc(C)cc(N[C@@H](Cc3ccccc3)C(=O)NCc3cccc(F)c3)n2)c1,6.42,6.57,2.83
CCNc1cc(C(=O)N[C@@H](Cc2ccccc2)[C@H](O)CNC(C)(C)c2cccc(OC)c2)cc(N2CCCC2=O)c1,0.14,1.76,-0.62
Cc1cc(N(C)C2CCN(CC3CCCCC3)C2)nc(Nc2ccc(Br)cc2)n1 (stereo unspecified),2.84,4.85,2.06
Fc1ccccc1CNc1ncc(-c2ccsc2)c(-c2nccs2)n1,-0.99,0.2,-3
CC(=O)Nc1nc(C(=O)Nc2ccc(-c3cccc(-c4nc5cc(C(F)(F)F)ccc5[nH]4)c3)cc2)cs1,0.32,2.2,0.81
CCNCc1ccc(-c2cc3ncnc(Nc4ccc(OCc5cccc(F)c5)c(Cl)c4)c3s2)[nH]1,-0.88,-3.14,3.41
COc1cccc2cc(C(=O)N[C@@H](CC(C)C)C(=O)N[C@H](/C=N/NC(=O)Cc3cccnc3)CCc3ccccc3)oc12,3.03,5.36,1.75
COc1ccc(CCc2ccc(-c3c(C)[nH]c(C)c(Cl)c3=O)cc2)cc1,2.55,3.51,1.05
N#Cc1ccc2[nH]c(-c3ccccc3)nc2c1,7.3,6.06,5.78
CCc1cccc2c(C#N)cn(CC(=O)Nc3ccc(OC)cc3)c12,0.84,3.26,1.27
C1=CN(Cc2ccccc2)C=CC1=C1C=Nc2ccccc21,12.1,10.4,8.71
Cc1ccc(C(O)CNc2ccnc(Nc3cccc(-c4csc(C)n4)c3)n2)cc1 (stereo unspecified),-0.56,-1.05,-1.54
S=C(NCCCCCN1CCC(c2c[nH]c3ccccc23)CC1)Nc1cc(Cl)cc(Cl)c1,0.38,-0.55,0.49
Cc1cc(N[C@@H](CC(C)C)C(=O)NCCOc2ccccc2)nc(NCC2CCCCC2)n1,3.08,9.67,6.41
CCN(CC)CCOc1ccc(N(Cc2ccc(C(C)(C)C)cc2)C(=O)c2ccc(Cc3ccccc3)cc2)cc1OC,17.8,14.8,13.1
Cc1ccc(-c2nc(N3CCN(C(=O)c4ccco4)CC3)c3ccc(Cl)cc3n2)cc1,1.17,2.21,2.34
Cc1ccc(-c2nnc(Nc3ccc(CC(N)=O)cc3)c3ccccc23)cc1S(=O)(=O)NCC1CCCO1 (stereo unspecified),6.25,7.99,2.36
COc1cc(Nc2ccnc3ccc(C(F)(F)F)cc23)cc(OC)c1OC,18.2,23.1,12.6
O=C(Nc1ccc(Cl)c(Cl)c1)Nc1cc(C(F)(F)F)ccc1Cl,-0.56,1.37,1.28
Cn1cnc(CCNC(=O)c2ccc(-c3cccc(-c4nc5cc(F)ccc5[nH]4)c3)cc2)c1,2.97,1.64,0.52
OC(CNCc1ccccc1Oc1ccccc1)c1cccc(C(F)(F)F)c1 (stereo unspecified),3.95,2.2,0.07
